Columns and labels:
Test in all cases: log2 ratio of Biotin-Ahx-Ub-VS probe labelling (fragment/DMSO); higher = less target engagement (more negative = stronger competition), active = hit call of the paper (q ≤ 0.05, log2 ratio ≤ -1)
Conditions in all cases: compound concentration: 200 uM; treatment time: 3 h
USP34 = USP34 (UniProt Q70CQ2)
How it was run: (§1)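 The table lists average log2 ratios of fragment over vehicle, from an unpaired t-test on global-median-normalised Spectronaut label-free quantities. Proteins with ≥2 unique peptides were used. Samples were HEK293T lysate (495 µg) treated in triplicate with fragment at 200 µM or vehicle for 3 h, then with Biotin-Ahx-Ub-VS (0.5 µM final) for 1 h, with labelled DUBs NeutrAvidin-enriched and run by diaPASEF LC-MS/MS.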

USP36 = molecular target: T1, USP36 (UniProt Q9P275)
T1 sequence (whole entry): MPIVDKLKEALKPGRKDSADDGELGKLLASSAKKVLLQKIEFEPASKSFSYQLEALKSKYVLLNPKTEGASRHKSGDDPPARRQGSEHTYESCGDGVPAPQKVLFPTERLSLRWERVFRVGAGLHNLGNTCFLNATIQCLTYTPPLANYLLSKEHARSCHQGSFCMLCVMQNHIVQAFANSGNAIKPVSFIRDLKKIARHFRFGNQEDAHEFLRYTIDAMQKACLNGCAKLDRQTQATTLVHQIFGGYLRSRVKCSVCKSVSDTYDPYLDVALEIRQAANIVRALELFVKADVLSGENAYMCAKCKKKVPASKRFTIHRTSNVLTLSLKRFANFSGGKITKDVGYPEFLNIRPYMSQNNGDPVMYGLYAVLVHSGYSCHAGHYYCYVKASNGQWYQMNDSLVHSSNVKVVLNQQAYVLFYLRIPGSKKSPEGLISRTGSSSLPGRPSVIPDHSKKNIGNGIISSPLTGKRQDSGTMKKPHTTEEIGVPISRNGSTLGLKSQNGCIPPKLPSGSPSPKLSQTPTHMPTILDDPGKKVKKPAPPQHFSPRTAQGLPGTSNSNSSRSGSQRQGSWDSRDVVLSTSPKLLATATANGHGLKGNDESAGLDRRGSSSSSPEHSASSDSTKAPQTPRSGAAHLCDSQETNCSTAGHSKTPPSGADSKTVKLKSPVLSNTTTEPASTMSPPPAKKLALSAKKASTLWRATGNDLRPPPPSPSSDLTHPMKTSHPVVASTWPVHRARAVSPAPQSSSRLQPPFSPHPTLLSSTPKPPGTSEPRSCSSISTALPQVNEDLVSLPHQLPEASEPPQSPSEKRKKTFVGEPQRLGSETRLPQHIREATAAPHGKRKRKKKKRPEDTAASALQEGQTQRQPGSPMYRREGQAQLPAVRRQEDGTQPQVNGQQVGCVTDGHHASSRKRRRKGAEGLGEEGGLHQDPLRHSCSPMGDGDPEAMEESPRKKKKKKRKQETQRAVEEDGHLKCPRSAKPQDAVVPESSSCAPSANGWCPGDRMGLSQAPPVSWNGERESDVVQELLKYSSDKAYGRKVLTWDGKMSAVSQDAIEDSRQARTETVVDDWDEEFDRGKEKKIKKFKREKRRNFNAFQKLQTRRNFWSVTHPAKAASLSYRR
How it was run: as §1

USP38 = molecular target: T2, USP38 (UniProt Q8NB14)
T2 sequence (whole entry): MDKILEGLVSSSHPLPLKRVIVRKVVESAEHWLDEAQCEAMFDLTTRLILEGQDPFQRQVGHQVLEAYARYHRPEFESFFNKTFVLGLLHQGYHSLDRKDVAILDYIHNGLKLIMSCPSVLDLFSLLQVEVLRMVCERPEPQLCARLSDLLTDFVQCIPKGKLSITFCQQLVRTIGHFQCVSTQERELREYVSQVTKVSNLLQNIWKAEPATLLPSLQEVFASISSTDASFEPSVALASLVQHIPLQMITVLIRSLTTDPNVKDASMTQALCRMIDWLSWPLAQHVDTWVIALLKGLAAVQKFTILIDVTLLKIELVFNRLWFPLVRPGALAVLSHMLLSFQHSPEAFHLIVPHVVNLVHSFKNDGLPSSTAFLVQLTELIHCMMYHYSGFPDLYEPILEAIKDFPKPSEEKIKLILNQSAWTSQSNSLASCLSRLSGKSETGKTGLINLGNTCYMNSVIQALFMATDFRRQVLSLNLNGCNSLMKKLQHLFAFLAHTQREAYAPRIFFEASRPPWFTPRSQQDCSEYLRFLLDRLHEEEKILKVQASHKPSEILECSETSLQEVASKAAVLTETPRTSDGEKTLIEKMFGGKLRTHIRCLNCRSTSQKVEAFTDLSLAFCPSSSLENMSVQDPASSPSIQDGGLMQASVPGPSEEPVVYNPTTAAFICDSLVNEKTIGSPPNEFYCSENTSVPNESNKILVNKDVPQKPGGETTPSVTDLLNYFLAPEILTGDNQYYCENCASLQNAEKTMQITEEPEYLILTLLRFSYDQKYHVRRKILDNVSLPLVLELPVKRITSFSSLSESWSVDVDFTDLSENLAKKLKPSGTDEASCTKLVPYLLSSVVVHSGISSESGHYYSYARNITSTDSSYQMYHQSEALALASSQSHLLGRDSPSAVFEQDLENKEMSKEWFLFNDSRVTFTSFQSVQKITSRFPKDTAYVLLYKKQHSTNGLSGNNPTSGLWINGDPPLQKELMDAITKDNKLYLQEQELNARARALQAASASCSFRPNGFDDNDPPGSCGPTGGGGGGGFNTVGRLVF
How it was run: as §1

USP39 = molecular target: T3, USP39 (UniProt Q53GS9)
T3 sequence (whole entry): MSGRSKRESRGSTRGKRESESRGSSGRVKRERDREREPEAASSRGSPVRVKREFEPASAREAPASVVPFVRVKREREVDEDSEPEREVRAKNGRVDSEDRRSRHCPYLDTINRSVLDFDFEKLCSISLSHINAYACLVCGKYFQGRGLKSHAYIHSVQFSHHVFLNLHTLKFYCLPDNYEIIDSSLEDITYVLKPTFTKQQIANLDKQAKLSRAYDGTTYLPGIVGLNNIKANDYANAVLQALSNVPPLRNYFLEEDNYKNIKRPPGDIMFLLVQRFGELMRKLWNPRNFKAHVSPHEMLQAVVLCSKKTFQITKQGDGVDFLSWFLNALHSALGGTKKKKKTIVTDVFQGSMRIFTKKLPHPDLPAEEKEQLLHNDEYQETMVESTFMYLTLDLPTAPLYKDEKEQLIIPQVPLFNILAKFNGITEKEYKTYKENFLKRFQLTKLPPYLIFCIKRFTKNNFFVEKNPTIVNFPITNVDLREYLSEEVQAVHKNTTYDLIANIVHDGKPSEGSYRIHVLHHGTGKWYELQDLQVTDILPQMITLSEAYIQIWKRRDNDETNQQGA
How it was run: as §1

USP4 = molecular target: T4, USP4 (UniProt Q13107)
T4 sequence (whole entry): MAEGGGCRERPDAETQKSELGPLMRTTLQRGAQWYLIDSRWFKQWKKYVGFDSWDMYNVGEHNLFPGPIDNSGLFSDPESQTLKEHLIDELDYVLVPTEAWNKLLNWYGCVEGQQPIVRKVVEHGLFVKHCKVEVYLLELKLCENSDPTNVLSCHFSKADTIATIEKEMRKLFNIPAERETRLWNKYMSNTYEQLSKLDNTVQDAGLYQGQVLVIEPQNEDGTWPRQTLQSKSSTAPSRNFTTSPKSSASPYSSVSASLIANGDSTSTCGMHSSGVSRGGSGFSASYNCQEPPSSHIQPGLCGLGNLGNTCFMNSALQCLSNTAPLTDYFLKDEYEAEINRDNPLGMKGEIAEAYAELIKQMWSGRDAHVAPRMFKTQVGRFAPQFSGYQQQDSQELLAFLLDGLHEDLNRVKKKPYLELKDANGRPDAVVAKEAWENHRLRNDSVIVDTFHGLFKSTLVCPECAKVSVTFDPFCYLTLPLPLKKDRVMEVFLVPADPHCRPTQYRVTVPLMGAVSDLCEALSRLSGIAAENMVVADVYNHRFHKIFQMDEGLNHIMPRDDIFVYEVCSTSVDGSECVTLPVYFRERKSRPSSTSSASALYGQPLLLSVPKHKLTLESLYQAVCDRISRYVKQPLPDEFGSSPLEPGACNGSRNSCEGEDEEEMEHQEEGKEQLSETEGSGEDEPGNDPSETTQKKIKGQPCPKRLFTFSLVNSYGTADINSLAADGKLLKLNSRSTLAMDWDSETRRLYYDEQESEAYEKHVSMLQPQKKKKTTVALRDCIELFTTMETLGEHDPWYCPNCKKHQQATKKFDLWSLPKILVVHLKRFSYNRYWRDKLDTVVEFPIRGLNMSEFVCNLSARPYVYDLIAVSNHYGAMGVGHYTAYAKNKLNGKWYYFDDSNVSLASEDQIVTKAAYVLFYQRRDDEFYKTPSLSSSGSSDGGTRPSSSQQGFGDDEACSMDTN
How it was run: as §1

Measured: log2 ratio of Biotin-Ahx-Ub-VS probe labelling

Chain of USP34 (Q70CQ2 whole entry, the tested form may be a part): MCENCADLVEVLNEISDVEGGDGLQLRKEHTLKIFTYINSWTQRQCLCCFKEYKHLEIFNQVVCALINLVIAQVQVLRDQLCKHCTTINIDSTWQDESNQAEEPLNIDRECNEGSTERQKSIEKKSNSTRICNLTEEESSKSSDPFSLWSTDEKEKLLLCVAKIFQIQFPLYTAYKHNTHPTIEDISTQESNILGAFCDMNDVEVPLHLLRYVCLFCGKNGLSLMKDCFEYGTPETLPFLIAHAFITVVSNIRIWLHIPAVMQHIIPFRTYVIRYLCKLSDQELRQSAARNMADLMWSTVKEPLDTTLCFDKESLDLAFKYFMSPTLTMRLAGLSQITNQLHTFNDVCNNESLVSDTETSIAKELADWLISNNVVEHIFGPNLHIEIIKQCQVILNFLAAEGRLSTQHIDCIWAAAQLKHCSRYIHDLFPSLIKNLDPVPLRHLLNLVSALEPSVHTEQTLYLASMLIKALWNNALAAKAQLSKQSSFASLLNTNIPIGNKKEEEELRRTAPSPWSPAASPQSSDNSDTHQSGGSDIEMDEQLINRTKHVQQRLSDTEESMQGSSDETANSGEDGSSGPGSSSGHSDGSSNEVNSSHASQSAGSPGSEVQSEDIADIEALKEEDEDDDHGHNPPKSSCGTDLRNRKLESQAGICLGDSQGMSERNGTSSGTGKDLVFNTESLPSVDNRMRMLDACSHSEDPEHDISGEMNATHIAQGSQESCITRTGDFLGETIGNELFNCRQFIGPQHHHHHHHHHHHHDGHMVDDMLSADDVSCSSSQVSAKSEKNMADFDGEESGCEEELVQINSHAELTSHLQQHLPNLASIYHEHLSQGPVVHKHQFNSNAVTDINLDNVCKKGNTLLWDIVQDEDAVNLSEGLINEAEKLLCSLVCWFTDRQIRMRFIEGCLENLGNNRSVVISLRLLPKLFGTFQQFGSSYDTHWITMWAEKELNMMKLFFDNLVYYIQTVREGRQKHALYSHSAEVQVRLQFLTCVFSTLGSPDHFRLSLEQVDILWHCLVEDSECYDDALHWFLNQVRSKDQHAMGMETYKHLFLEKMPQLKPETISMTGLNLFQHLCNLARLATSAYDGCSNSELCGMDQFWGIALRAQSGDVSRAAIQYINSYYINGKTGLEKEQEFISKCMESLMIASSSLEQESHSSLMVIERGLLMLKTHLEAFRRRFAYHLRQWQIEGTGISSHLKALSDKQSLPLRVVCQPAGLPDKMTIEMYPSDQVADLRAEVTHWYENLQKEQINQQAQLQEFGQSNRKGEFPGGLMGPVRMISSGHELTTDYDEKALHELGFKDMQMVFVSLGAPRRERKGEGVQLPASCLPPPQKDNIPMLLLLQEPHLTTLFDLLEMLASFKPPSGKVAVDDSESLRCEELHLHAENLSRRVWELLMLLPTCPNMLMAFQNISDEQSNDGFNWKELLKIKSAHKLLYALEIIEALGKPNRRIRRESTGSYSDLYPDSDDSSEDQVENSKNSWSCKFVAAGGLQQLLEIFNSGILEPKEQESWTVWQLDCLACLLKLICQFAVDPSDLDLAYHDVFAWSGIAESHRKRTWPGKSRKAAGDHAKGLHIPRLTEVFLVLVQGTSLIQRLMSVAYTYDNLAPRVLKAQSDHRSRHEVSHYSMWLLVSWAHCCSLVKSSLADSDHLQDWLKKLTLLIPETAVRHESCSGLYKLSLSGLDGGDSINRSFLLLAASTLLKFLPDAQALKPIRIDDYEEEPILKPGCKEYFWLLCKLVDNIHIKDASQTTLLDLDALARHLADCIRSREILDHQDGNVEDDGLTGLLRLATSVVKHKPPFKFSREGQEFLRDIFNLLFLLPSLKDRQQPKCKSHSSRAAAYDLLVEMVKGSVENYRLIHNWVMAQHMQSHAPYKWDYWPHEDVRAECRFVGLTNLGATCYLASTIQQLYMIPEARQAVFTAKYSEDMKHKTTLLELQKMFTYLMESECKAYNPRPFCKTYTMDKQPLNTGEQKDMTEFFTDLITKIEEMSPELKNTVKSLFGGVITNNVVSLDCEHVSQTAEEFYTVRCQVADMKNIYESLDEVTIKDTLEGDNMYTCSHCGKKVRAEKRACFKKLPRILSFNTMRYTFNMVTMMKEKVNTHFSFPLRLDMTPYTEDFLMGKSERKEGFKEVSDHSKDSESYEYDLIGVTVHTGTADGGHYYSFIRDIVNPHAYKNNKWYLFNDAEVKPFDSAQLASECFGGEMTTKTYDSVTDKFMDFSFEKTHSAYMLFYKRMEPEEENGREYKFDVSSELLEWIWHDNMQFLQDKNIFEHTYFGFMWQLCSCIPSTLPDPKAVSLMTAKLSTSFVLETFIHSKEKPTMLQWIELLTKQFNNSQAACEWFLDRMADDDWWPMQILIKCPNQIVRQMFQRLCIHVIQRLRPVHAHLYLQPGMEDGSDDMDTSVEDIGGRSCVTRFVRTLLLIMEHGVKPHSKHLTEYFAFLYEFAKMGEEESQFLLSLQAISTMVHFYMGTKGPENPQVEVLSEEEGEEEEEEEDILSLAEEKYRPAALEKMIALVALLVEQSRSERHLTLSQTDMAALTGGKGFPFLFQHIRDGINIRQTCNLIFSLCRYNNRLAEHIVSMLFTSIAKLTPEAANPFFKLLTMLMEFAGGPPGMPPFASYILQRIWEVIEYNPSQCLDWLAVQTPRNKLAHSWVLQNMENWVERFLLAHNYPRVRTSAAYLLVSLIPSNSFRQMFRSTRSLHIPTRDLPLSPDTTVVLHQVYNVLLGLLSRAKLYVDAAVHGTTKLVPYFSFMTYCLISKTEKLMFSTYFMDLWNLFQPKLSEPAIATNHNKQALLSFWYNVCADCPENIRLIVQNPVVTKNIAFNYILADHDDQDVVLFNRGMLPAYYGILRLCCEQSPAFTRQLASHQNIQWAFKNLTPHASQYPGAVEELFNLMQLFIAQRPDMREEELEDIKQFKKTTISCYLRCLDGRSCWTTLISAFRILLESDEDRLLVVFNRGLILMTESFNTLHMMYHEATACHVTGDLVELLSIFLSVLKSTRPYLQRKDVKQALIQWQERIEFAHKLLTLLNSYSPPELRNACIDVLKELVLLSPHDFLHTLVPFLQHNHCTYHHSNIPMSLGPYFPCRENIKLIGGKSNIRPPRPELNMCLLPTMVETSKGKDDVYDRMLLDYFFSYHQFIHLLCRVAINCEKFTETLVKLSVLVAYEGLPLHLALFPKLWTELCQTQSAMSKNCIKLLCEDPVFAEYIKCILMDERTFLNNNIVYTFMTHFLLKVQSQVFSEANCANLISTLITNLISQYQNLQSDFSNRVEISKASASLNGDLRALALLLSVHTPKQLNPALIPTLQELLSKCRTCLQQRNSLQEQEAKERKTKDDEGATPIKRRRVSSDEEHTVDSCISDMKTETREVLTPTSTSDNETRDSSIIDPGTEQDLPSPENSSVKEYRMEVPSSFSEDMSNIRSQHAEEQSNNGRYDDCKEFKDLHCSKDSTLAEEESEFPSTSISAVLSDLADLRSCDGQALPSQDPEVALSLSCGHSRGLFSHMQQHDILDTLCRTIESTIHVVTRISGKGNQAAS

Cc1ccc(-c2nnc(C)[nH]2)c(NC(=O)CCl)c1
inactive: USP34 0.0375 | USP36 -0.152 | USP38 0.151 | USP39 0.182 | USP4 0.0297

Reference: the supplement of paper PMC11732987, “Enantioselective OTUD7B fragment discovery through chemoproteomics screening and high-throughput optimisation” (Communications Chemistry, 2025)
